From the supplement of paper PMC12669797
Several values for one entry are separate records, joined by “and”; a condition that tells them apart may be missing. Identical values can stand only once.

What was measured:
ES2 = assay: cell viability relative to DMSO control (MTS) (fraction of DMSO control); higher = more viable cells / less growth inhibition; conditions: 10 µM; 48 h
In short: (§1)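 A 367-compound […] library was tested at a final concentration of 10 µM on TOV-21G and ES2 clear cell carcinoma cells (5000 cells per well, 96-well plates, pre-grown 24 h), with control wells receiving vehicle only. Following 48 h of exposure, CellTiter 96 AQueous One Solution was used as the manufacturer directs. This MTS assay gives cell viability as a fraction of the vehicle control.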

TOV-21G = assay: as above; conditions: 10 µM; 48 h
In short: as §1

| Structure (SMILES) | cell viability (ES2) | cell viability (TOV-21G) |
| --- | --- | --- |
| COc1cc2ncnc(Nc3ccc(F)c(Cl)c3)c2cc1OCCCN1CCOCC1 [gefitinib] | 0.825 | 0.889 |
| O=c1cc(N2CCOCC2)oc2c(-c3ccccc3)cccc12 | 0.666 and 0.627 | 0.52 and 0.519 |
| O=C(Nc1cccc(Nc2nccc(Nc3cccc(C(F)(F)F)c3)n2)c1)C1CC1 [Aurora kinase inhibitor III] | 0.94 | 0.573 |
| O=c1c(-c2ccc(O)cc2)coc2cc(O)cc(O)c12 [Genistein] | 1.31 | 0.988 |
| CCn1cc(C(=O)O)c(=O)c2ccc(C)nc21 [Nalidixic acid] | 0.981 | 1.12 |
| CCNCCCNCCCCNCCCNCC [N1,N12-Diethylspermine (BESpm)] | 1 | 0.731 |
| CNC(=O)[C@H](Cc1c[nH]c2ccccc12)NC(=O)[C@@H](CC(=O)NO)CC(C)C | 1.02 | 0.959 |
| CC(C)C[C@@H](N)[C@H](O)C(=O)N[C@H](C(=O)N[C@H](C(=O)N[C@@H](CC(=O)O)C(=O)O)C(C)C)C(C)C [Amastatin] | 0.963 | 1.02 |
| Cc1cccc(-c2nn(C(=S)Nc3ccccc3)cc2-c2ccnc3ccccc23)n1 | 0.872 | 1.01 |
| CO[C@H]1C[C@@H]2CC[C@@H](C)[C@@](O)(O2)C(=O)C(=O)N2CCCC[C@H]2C(=O)O[C@H]([C@H](C)C[C@@H]2CC[C@@H](OCCO)[C@H](OC)C2)CC(=O)[C@H](C)/C=C(\C)[C@@H](O)[C@@H](OC)C(=O)[C@H](C)C[C@H](C)/C=C/C=C/C=C/1C [everolimus] | 1.02 | 0.831 |
| CSc1ccc(/C=C2/C(C)=C(CC(=O)O)c3cc(F)ccc32)cc1 [Sulindac sulfide] | 1.38 | 1.3 |
